This is part of a sample that, as a whole, favours compounds with a hit. Of some 83,000 tested, about 20% had one in any assay.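 Growth was measured after 48 h exposure to one concentration of compound in 96-well plates. Values under 10 count as active.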 Unmarked numbers belong to inactive results. The source made the active and inactive calls.

Here are results for eight compounds from PubChem BioAssay (NCI).

Among the test systems are MOLT-4 leukemia; SR leukemia; RPMI-8226 leukemia; OVCAR-8 ovarian; OVCAR-5 ovarian; OVCAR-4 ovarian; SK-OV-3 ovarian; IGROV1 ovarian; OVCAR-3 ovarian; HS 578T breast; NCI/ADR-RES ovarian; T-47D breast; BT-549 breast; MDA-MB-435 melanoma; SW-620 colon; MCF7 breast; HCT-116 colon; HCC-2998 colon; KM12 colon.
What all share (experiment): NCI-60 one-dose screen, 48 h (100 = growth as untreated, 0 = no growth, -100 = all killed)
Conditions in all cases: 10 µM unless noted

As for `CCC(C)(C)[C@H](NC(=O)[C@H]1CCCCN1C)C(=O)N(C)[C@H](C[C@@H](OC(C)=O)c1nc(C(=O)N[C@@H](Cc2ccccc2)C[C@H](C)C(=O)O)cs1)C(C)C`, the growth in the assay on MOLT-4 leukemia is 15.5%; in the assay on SR leukemia, 6.11% (active); in the assay with RPMI-8226 leukemia it was 7.76% (active); in the assay with OVCAR-8 ovarian, 14.2%; with OVCAR-5 ovarian, 42.5%; in the assay on OVCAR-4 ovarian it was 40.4%. Besides, the growth in the assay on SK-OV-3 ovarian was 38.1%; in the assay with IGROV1 ovarian it was 17.5%; with OVCAR-3 ovarian, 5.97% (active); with HS 578T breast it was 13.3%; with NCI/ADR-RES ovarian it was 16.8%; with T-47D breast, 76.7%. Further, the growth with BT-549 breast is -34.7% (active); in the assay on MDA-MB-435 melanoma it was -47.2% (active); with SW-620 colon, 26.6%; with MCF7 breast, 23.9%; with HCT-116 colon, -10% (active); in the assay on HCC-2998 colon, 22.2%. For the same compound, the growth in the assay on KM12 colon is 4.26% (active).

On to `COc1ccc(C(O)(C(=O)O)c2ccc(OC)cc2)cc1`, for which the growth with MOLT-4 leukemia was 87.1%; in the assay on SR leukemia, 102%; with RPMI-8226 leukemia, 78.2%; in the assay on OVCAR-8 ovarian, 93.3%; in the assay on OVCAR-5 ovarian, 103%; in the assay with OVCAR-4 ovarian, 97.8%. The growth in the assay on SK-OV-3 ovarian is 99.1%; with IGROV1 ovarian, 87.5%; in the assay on OVCAR-3 ovarian, 106%; in the assay with HS 578T breast it was 94.6%; in the assay with NCI/ADR-RES ovarian, 97.8%; with T-47D breast it was 76.4%. The growth in the assay on BT-549 breast was 106%; with MDA-MB-435 melanoma, 102%; with SW-620 colon it was 95.2%; with MCF7 breast, 88.6%; with HCT-116 colon, 83.2%; in the assay on HCC-2998 colon, 90.6%. In the assay with KM12 colon, the growth was 87.7%.

Turning to `CC(=O)OC1CCC2C3CCC4=C/C(=N/OC(=O)c5ccc(N(CCCl)CCCl)cc5)CCC4(C)C3CC(C)C12` (stereo unspecified), the growth is 57.7% with MOLT-4 leukemia; -7.87% (active) in the assay on SR leukemia; 70.8% in the assay on RPMI-8226 leukemia; 54.5% in the assay with OVCAR-8 ovarian; 101% with OVCAR-5 ovarian; 72% in the assay on OVCAR-4 ovarian. Besides, the growth with SK-OV-3 ovarian was 114%; in the assay with IGROV1 ovarian, -59.1% (active); in the assay on OVCAR-3 ovarian, 59.7%; in the assay on HS 578T breast, 26.3%; in the assay on NCI/ADR-RES ovarian, -13.2% (active); in the assay with T-47D breast, 43.8%. Further, the growth in the assay on BT-549 breast was 110%; in the assay with MDA-MB-435 melanoma, 78.3%; in the assay with SW-620 colon it was 83.4%; with MCF7 breast it was 99.3%; with HCT-116 colon, 54.6%; with HCC-2998 colon, 98.6%. The growth with KM12 colon was 73.6%.

Turning to `C[N+]12CN3CN(CN(C3)C1)C2`, the growth is 123% in the assay on MOLT-4 leukemia; 138% in the assay on SR leukemia; 88% in the assay on RPMI-8226 leukemia; 100% with OVCAR-8 ovarian; 82.7% in the assay on OVCAR-5 ovarian; 105% in the assay with OVCAR-4 ovarian. Also, the growth in the assay with SK-OV-3 ovarian was 118%; in the assay with IGROV1 ovarian, 91.2%; in the assay with OVCAR-3 ovarian it was 115%; in the assay on HS 578T breast it was 98%; in the assay on NCI/ADR-RES ovarian, 97.9%; in the assay with T-47D breast, 93%. For the same compound, the growth is 113% in the assay with BT-549 breast; 101% in the assay with MDA-MB-435 melanoma; 96.7% in the assay on SW-620 colon; 97.3% in the assay on MCF7 breast; 92.8% in the assay with HCT-116 colon; 99.3% in the assay on HCC-2998 colon. Besides, the growth in the assay with KM12 colon is 111%.

As to `CC[C@H](C)[C@H](NC(=O)[C@H]1CCCCN1C)C(=O)N(C)[C@H](CCc1nc(C(=O)N[C@@H](Cc2ccccc2)C[C@H](C)C(=O)OC)cs1)C(C)C`, the growth in the assay on MOLT-4 leukemia was 15%; in the assay on SR leukemia it was 13.2%; in the assay with RPMI-8226 leukemia, 15.5%; with OVCAR-8 ovarian, 23.2%; in the assay with OVCAR-5 ovarian, 49.3%; in the assay on OVCAR-4 ovarian it was 43.6%. Moreover, the growth with SK-OV-3 ovarian was 8.81% (active); in the assay on IGROV1 ovarian, 26.8%; with OVCAR-3 ovarian it was -18.6% (active); with HS 578T breast, 39.2%; with NCI/ADR-RES ovarian it was 29.2%; with T-47D breast, 59.3%. Moreover, the growth was -8.87% (active) in the assay on BT-549 breast; -39.4% (active) with MDA-MB-435 melanoma; 28% in the assay with SW-620 colon; 20.5% in the assay with MCF7 breast; 1.83% (active) with HCT-116 colon; 20.7% in the assay with HCC-2998 colon. Also, the growth in the assay with KM12 colon is 15.8%.

For `CC1=C(CCCNS(C)(=O)=O)C2=C(C)C3(CC3)[C@@](C)(O)C(=O)C2=C1`, the growth was 90.2% in the assay on MOLT-4 leukemia; 92.8% with SR leukemia; 97% with RPMI-8226 leukemia; 6.9% (active) in the assay on OVCAR-8 ovarian; 2.82% (active) in the assay with OVCAR-5 ovarian; -12.1% (active) with OVCAR-4 ovarian. For the same compound, the growth in the assay on SK-OV-3 ovarian is -18% (active); in the assay on IGROV1 ovarian, -2.43% (active); with OVCAR-3 ovarian, -12.7% (active); with HS 578T breast, 57.9%; in the assay with NCI/ADR-RES ovarian, -5.49% (active); with T-47D breast, -11.2% (active). Also, the growth in the assay with BT-549 breast is -31% (active); with MDA-MB-435 melanoma, 11.7%; with SW-620 colon it was 83.3%; in the assay on MCF7 breast, 20.7%; in the assay on HCT-116 colon it was 1.02% (active); with HCC-2998 colon it was -43.3% (active). Moreover, in the assay on KM12 colon, the growth was 62.4%.

Regarding `C=CC12CCN(CC1)C(C(O)c1ccnc3ccc(OC)cc13)C2` (stereo unspecified), the growth in the assay on MOLT-4 leukemia is 67.8%; in the assay on SR leukemia, 37.1%; in the assay on RPMI-8226 leukemia it was 4.37% (active); with OVCAR-8 ovarian, 92.3%; in the assay with OVCAR-5 ovarian, 88.4%; in the assay on OVCAR-4 ovarian, 76.9%. The growth with SK-OV-3 ovarian is 89.2%; in the assay with IGROV1 ovarian, 81.4%; with OVCAR-3 ovarian it was 93.7%; in the assay with HS 578T breast, 90.4%; in the assay on NCI/ADR-RES ovarian it was 91.8%; with T-47D breast, 82.5%. Besides, the growth in the assay with BT-549 breast was 103%; in the assay on MDA-MB-435 melanoma, 56.5%; with SW-620 colon it was 88.9%; in the assay on MCF7 breast, 66.5%; in the assay on HCT-116 colon, 60.5%; with HCC-2998 colon it was -34.8% (active).

In the case of `COC(=O)[C@@H](C)C[C@H](Cc1ccccc1)NC(=O)c1csc([C@@H](C[C@H](C(C)C)N(C)C(=O)[C@@H](NC(=O)[C@H]2CCCCN2C)C2CCCCC2)OC(C)=O)n1`, the growth is 3.17% (active) in the assay with MOLT-4 leukemia; 4.79% (active) with SR leukemia; 4.31% (active) with RPMI-8226 leukemia; 14.6% with OVCAR-8 ovarian; 23.1% with OVCAR-5 ovarian; 36.7% in the assay with OVCAR-4 ovarian. For the same compound, the growth in the assay on SK-OV-3 ovarian was -1.95% (active); in the assay on IGROV1 ovarian, 22.3%; with OVCAR-3 ovarian it was -21.5% (active); in the assay on HS 578T breast it was -6.6% (active); in the assay with NCI/ADR-RES ovarian, 10.6%; in the assay on T-47D breast, 39.1%. Further, the growth in the assay on BT-549 breast is -11.8% (active); with MDA-MB-435 melanoma it was -47.6% (active); with SW-620 colon, 19.1%; with MCF7 breast it was 18.3%; in the assay on HCT-116 colon, -22.1% (active); with HCC-2998 colon it was 10.3%. Besides, the growth with KM12 colon was 2.88% (active).
